# Source: publication PMC7862700, “An all-to-all approach to the identification of sequence-specific readers for epigenetic DNA modifications on cytosine”
# Legend:
# Test in all cases: DAPPL (digital affinity profiling via proximity ligation, sequencing); 10 mM Tris-HCl pH 7.5, 50 mM NaCl, 1 mM DTT, 4% glycerol, room temperature, 30 min; GST-TFs on glutathione beads, 16-mer random dsDNA library, 0.1% formaldehyde crosslink after washing; high values mean tight binding
# [1] = biological target: T1, FLI1 (Homo sapiens, UniProt Q01543 1-452); conditions: protein: recombinant; tags: N-terminal GST; dsDNA, one strand shown
# T1 sequence: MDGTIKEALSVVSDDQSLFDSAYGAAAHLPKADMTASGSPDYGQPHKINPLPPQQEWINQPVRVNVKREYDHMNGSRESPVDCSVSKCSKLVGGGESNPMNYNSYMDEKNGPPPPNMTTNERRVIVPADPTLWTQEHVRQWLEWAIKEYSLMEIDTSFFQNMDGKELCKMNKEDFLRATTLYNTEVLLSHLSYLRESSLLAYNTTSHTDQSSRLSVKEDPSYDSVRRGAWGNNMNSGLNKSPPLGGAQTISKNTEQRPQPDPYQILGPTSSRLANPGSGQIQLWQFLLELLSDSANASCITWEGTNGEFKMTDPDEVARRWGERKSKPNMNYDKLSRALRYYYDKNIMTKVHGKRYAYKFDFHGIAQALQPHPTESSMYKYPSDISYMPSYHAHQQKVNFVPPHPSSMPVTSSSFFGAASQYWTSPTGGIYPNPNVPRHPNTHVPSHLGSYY
# Outline: (§1)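 GST fusions of human transcription factors were expressed in yeast and captured with glutathione beads. Once given DNA barcodes and pooled alongside a tag-only sample, they were incubated for 30 min at room temperature with 200 nmole of a random double-stranded 16-mer DNA library in Tris/NaCl/DTT/glycerol buffer, then washed, crosslinked (0.1% formaldehyde), proximity-ligated, PCR-amplified and sequenced on an Illumina NextSeq500. The binding signal of each hexamer is its read frequency for a factor divided by its frequency for the tag-only sample.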
# [2] = biological target: T2, ELK1 (Homo sapiens, UniProt P19419 1-428); conditions: protein: recombinant; tags: N-terminal GST; dsDNA, one strand shown
# T2 sequence: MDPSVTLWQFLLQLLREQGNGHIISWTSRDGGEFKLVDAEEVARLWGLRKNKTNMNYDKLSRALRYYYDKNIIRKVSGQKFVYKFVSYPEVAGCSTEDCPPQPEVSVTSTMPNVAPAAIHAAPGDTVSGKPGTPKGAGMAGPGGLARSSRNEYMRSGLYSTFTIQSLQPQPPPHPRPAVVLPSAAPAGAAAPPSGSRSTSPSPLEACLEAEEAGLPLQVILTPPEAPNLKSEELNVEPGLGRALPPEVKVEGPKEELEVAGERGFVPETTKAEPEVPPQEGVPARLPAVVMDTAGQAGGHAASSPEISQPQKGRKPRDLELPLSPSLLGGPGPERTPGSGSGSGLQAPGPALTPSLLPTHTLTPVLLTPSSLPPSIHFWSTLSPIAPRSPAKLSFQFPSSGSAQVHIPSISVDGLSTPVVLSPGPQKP
# Outline: as §1
# [3] = biological target: T3, GABPA (Homo sapiens, UniProt Q06546 1-454); conditions: protein: recombinant; tags: N-terminal GST; dsDNA, one strand shown
# T3 sequence: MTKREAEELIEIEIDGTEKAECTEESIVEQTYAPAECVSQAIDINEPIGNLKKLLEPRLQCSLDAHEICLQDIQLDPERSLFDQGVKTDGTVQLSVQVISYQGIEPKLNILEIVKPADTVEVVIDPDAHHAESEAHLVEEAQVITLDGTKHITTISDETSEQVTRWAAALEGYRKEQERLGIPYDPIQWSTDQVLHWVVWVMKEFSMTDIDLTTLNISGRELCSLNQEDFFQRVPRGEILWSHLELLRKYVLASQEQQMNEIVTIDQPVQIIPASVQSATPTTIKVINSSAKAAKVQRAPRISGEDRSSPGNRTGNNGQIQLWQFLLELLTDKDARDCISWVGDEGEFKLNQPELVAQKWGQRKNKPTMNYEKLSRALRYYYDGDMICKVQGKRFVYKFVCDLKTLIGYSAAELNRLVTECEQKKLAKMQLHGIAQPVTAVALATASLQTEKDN
# Outline: as §1
# [4] = biological target: T4, ERG (Homo sapiens, UniProt P11308 1-479); conditions: protein: recombinant; tags: N-terminal GST; dsDNA, one strand shown
# T4 sequence: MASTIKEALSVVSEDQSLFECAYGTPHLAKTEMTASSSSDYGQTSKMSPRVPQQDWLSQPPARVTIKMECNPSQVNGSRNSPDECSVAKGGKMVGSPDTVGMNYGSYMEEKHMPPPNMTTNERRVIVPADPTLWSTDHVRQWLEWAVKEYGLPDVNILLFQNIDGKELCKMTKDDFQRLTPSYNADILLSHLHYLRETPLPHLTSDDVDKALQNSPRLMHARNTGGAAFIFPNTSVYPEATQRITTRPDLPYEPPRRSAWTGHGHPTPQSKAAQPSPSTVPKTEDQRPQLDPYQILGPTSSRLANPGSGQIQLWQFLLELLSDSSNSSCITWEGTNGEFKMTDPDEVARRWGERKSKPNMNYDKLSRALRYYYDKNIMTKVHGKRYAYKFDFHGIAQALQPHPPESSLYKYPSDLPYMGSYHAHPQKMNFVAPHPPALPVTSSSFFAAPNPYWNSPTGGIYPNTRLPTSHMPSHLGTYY
# Outline: as §1
# [5] = biological target: ELF1 (Homo sapiens, UniProt P32519 1-619); conditions: protein: recombinant; tags: N-terminal GST; dsDNA, one strand shown
# Outline: as §1
# [6] = biological target: T5, EHF (Homo sapiens, UniProt Q9NZC4 1-300); conditions: protein: recombinant; tags: N-terminal GST; dsDNA, one strand shown
# T5 sequence: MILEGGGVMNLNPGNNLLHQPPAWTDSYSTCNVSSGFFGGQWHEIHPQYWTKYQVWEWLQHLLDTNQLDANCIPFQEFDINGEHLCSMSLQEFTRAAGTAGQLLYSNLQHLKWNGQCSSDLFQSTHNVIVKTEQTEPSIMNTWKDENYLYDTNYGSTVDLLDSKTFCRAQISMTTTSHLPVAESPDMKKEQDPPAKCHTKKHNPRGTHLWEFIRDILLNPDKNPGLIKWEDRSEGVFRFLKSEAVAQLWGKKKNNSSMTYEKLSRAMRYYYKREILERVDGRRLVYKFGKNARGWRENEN
# Outline: as §1
# [7] = biological target: SPI1 (Homo sapiens, UniProt P17947 1-270); conditions: protein: recombinant; tags: N-terminal GST; dsDNA, one strand shown
# Outline: as §1
# [8] = biological target: SPIB (Homo sapiens, UniProt Q01892 1-262); conditions: protein: recombinant; tags: N-terminal GST; dsDNA, one strand shown
# Outline: as §1
# [9] = biological target: T6, ELK3 (Homo sapiens, UniProt P41970 1-407); conditions: protein: recombinant; tags: N-terminal GST; dsDNA, one strand shown
# T6 sequence: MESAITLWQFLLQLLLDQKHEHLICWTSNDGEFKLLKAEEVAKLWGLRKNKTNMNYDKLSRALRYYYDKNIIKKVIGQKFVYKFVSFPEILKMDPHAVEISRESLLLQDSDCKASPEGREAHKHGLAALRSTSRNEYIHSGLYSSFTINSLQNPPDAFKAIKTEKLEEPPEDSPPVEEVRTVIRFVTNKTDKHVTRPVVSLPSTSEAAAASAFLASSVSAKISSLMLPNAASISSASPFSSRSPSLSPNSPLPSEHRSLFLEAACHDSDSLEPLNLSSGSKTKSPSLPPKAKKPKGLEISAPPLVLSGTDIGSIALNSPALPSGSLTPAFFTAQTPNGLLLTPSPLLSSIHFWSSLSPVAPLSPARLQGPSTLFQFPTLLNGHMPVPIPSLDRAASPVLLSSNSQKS
# Outline: as §1
# [10] = biological target: T7, FEV (Homo sapiens, UniProt Q99581 1-238); conditions: protein: recombinant; tags: N-terminal GST; dsDNA, one strand shown
# T7 sequence: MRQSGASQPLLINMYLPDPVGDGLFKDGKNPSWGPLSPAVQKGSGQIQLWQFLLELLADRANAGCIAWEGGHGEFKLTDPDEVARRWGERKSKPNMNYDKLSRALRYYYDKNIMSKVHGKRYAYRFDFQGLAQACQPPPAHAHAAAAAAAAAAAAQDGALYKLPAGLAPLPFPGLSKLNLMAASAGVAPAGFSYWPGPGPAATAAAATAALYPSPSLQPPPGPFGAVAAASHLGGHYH
# Outline: as §1
# [11] = biological target: ETV5 (Homo sapiens, UniProt P41161 1-510); conditions: protein: recombinant; tags: N-terminal GST; dsDNA, one strand shown
# Outline: as §1
# [12] = biological target: HSF1 (Homo sapiens, UniProt Q00613 1-529); conditions: protein: recombinant; tags: N-terminal GST; chain copies: 3; dsDNA, one strand shown
# Outline: as §1
# [13] = biological target: T8, SPIC (Homo sapiens, UniProt Q8N5J4 1-248); conditions: protein: recombinant; tags: N-terminal GST; dsDNA, one strand shown
# T8 sequence: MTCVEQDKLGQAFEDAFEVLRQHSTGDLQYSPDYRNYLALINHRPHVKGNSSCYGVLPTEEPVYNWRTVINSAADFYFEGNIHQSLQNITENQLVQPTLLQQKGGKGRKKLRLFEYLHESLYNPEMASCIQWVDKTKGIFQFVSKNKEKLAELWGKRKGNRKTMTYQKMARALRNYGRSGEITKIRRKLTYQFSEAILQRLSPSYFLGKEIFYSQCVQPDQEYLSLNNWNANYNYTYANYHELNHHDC
# Outline: as §1
# [14] = biological target: ELF4 (Homo sapiens, UniProt Q99607 1-663); conditions: protein: recombinant; tags: N-terminal GST; dsDNA, one strand shown
# Outline: as §1
# [15] = biological target: T9, ELK4 (Homo sapiens, UniProt P28324-2 1-405); conditions: protein: recombinant; tags: N-terminal GST; dsDNA, one strand shown
# T9 sequence: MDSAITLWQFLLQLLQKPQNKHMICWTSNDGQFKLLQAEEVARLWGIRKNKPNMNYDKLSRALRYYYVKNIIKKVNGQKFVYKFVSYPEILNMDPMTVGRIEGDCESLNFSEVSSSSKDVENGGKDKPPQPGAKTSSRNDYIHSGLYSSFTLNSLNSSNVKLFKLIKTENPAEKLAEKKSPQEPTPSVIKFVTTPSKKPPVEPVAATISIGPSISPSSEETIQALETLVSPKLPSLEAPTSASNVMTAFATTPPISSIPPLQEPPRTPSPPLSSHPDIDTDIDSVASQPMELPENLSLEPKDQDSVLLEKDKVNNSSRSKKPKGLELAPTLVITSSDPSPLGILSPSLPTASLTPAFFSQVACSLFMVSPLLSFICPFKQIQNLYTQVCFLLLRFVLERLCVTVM
# Outline: as §1
# [16] = biological target: T10, ETV2 (Homo sapiens, UniProt O00321 1-342); conditions: protein: recombinant; tags: N-terminal GST; dsDNA, one strand shown
# T10 sequence: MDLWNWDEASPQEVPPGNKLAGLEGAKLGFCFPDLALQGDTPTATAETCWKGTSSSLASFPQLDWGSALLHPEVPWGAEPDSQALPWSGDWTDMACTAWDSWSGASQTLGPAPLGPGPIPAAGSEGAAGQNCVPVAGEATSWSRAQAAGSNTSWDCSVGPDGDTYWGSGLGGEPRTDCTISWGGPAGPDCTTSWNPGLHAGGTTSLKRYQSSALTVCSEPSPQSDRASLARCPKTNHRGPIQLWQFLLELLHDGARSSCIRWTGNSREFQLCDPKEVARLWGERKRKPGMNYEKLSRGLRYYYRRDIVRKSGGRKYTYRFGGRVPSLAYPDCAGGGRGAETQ
# Outline: as §1
# [17] = biological target: T11, ELF3 (Homo sapiens, UniProt P78545 1-371); conditions: protein: recombinant; tags: N-terminal GST; dsDNA, one strand shown
# T11 sequence: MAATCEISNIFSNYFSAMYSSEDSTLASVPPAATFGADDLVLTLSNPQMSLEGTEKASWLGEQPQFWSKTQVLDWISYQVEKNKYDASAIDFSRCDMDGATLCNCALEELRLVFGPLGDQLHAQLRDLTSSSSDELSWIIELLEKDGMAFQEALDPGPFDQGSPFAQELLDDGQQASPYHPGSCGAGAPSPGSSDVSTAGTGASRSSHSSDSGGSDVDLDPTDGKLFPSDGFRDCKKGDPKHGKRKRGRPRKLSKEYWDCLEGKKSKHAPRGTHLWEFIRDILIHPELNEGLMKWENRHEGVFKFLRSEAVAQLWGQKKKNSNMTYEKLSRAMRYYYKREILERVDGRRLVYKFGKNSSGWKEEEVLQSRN
# Outline: as §1
# [18] = biological target: CRX (Homo sapiens, UniProt O43186 1-299); conditions: protein: recombinant; tags: N-terminal GST; dsDNA, one strand shown
# Outline: as §1
# [19] = biological target: ETV1 (Homo sapiens, UniProt P50549 1-477); conditions: protein: recombinant; tags: N-terminal GST; dsDNA, one strand shown
# Outline: as §1
# Chain of SPIB (Q01892 whole entry): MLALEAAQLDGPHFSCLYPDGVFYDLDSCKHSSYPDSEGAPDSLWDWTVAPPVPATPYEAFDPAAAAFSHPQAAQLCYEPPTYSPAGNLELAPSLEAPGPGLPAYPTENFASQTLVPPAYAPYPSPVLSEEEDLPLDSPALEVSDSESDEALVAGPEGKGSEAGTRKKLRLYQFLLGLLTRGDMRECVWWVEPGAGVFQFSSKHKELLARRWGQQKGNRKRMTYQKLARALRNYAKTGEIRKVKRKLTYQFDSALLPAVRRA
# Chain of ETV5 (P41161 whole entry): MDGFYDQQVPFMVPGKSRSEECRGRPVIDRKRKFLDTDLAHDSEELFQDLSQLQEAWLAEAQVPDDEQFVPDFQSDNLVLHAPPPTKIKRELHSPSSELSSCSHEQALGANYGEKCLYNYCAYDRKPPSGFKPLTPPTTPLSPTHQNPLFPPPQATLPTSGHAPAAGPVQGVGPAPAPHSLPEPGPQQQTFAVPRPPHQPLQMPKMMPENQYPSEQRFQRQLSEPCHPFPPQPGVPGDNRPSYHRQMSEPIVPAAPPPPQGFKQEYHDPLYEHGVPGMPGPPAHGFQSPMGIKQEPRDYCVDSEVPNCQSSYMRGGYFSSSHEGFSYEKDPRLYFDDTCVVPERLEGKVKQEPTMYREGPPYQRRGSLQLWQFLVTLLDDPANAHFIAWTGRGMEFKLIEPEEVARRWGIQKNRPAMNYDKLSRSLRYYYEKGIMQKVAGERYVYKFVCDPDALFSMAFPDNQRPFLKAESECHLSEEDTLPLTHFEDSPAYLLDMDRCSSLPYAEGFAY
# Chain of ELF1 (P32519 whole entry): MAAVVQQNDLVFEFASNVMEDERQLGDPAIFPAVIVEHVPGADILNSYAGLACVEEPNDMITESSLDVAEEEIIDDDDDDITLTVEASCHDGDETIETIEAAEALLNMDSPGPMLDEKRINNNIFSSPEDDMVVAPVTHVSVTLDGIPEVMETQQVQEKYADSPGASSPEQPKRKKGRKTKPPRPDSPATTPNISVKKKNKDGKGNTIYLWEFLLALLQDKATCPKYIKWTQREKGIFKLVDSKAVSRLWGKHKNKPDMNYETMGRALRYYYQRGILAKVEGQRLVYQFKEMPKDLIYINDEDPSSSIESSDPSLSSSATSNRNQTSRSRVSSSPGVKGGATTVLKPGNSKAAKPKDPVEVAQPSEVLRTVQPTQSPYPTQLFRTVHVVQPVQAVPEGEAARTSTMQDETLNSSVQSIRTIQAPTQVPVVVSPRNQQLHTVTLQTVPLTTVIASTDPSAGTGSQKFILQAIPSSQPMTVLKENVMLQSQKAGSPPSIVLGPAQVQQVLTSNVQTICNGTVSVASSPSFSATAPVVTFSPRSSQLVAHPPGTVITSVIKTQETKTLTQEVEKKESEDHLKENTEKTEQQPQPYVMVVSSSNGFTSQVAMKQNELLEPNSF
# Chain of HSF1 (Q00613 whole entry): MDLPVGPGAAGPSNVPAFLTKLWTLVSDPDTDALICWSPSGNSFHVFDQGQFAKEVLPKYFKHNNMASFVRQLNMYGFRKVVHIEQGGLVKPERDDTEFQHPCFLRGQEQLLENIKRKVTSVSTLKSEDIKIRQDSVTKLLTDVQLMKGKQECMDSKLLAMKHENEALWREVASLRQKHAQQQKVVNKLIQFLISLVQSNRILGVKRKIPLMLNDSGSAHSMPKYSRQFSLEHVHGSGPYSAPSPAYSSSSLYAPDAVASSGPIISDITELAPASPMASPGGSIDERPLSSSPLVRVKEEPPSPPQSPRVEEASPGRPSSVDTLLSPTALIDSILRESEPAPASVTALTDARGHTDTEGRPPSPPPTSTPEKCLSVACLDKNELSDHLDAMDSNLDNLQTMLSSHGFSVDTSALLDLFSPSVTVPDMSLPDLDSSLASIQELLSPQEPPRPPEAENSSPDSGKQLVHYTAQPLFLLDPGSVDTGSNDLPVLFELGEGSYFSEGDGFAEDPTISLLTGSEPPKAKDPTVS
# Chain of ETV1 (P50549 whole entry): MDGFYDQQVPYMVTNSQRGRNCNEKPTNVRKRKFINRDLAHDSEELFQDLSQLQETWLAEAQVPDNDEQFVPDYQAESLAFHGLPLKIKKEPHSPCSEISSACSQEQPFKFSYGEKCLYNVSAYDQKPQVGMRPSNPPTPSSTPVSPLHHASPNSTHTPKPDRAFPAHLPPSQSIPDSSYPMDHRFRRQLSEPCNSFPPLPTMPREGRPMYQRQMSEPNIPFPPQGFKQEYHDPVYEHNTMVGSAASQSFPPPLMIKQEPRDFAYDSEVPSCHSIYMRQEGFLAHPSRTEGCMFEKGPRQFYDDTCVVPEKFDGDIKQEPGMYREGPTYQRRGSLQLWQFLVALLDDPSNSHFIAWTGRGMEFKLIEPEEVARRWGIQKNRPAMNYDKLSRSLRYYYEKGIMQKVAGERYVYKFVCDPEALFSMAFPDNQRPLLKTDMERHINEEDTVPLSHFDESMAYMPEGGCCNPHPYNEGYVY
# Chain of CRX (O43186 whole entry): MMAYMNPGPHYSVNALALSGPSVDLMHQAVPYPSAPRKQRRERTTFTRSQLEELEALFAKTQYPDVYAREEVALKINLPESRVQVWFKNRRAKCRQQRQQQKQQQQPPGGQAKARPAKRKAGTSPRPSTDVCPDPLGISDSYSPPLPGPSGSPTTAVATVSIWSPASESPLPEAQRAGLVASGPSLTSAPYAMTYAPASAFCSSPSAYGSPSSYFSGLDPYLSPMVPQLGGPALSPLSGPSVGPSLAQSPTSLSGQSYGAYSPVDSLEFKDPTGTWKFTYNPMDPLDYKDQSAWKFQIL
# Chain of ELF4 (Q99607 whole entry): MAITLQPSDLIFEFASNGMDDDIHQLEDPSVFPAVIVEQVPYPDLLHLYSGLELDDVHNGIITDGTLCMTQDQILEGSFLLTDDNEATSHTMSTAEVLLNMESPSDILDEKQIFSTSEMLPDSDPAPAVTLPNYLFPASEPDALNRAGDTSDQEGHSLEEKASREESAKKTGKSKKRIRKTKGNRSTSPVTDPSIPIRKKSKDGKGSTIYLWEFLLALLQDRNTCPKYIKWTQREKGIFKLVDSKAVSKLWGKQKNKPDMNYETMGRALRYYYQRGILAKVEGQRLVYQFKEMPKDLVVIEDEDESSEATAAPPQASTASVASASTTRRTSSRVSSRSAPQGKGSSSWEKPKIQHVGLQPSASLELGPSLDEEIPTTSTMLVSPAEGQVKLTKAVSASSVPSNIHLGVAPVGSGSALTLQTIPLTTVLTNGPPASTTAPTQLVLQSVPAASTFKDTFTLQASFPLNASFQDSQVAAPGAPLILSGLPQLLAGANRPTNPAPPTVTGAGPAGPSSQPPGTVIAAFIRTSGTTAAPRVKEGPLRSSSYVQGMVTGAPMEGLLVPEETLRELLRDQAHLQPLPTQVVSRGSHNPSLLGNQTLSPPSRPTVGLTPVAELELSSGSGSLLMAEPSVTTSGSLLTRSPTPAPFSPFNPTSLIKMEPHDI
sequence,measurement,setting,value
GAAATT,binding signal,[1],"1.23 fold enrichment (6-mer frequency, TF over GST control)"
same,binding signal,[2],"1.15 fold enrichment (6-mer frequency, TF over GST control)"
same,binding signal,[3],"1.29 fold enrichment (6-mer frequency, TF over GST control)"
same,binding signal,[4],"1.32 fold enrichment (6-mer frequency, TF over GST control)"
same,binding signal,[5],"1.23 fold enrichment (6-mer frequency, TF over GST control)"
same,binding signal,[6],"1.36 fold enrichment (6-mer frequency, TF over GST control)"
same,binding signal,[7],"1.23 fold enrichment (6-mer frequency, TF over GST control)"
same,binding signal,[8],"1.3 fold enrichment (6-mer frequency, TF over GST control)"
same,binding signal,[9],"1.28 fold enrichment (6-mer frequency, TF over GST control)"
same,binding signal,[10],"1.25 fold enrichment (6-mer frequency, TF over GST control)"
same,binding signal,[11],"1.36 fold enrichment (6-mer frequency, TF over GST control)"
same,binding signal,[12],"1.48 fold enrichment (6-mer frequency, TF over GST control)"
same,binding signal,[13],"1.2 fold enrichment (6-mer frequency, TF over GST control)"
same,binding signal,[14],"1.27 fold enrichment (6-mer frequency, TF over GST control)"
same,binding signal,[15],"1.17 fold enrichment (6-mer frequency, TF over GST control)"
same,binding signal,[16],"1.23 fold enrichment (6-mer frequency, TF over GST control)"
same,binding signal,[17],"1.44 fold enrichment (6-mer frequency, TF over GST control)"
same,binding signal,[18],"1.08 fold enrichment (6-mer frequency, TF over GST control)"
same,binding signal,[19],"1.28 fold enrichment (6-mer frequency, TF over GST control)"
